Compound activity (PubChem BioAssay)
Most compounds without a hit are left out; they make up all but 1.3% or so of the library.
MazF activator: activators of E. coli MazEF toxin-antitoxin RNase | P0AE70 | FAM/BHQ RNA-DNA oligo cleavage fluorescence, 5 h | activation, % at 20 µM | 350,000 tested, 0.32% active | AID 504720; in the data active = activation above about 50%
Mtb hypoxia rep: reduces hypoxia-regulated biosensor signal in M. tuberculosis | M. tuberculosis hypoxia-regulated fluorescent reporter, fluorescence | fluorescence inhibition, % (concentration not given with the values) | 300,000 tested, 0.1% active | AID 1159583; in the data active = fluorescence inhibition mostly above about 23%, no sharp cut-off; inactive = mostly below about 17%
TcdB inh: inhibitors of Clostridioides difficile toxin B glycohydrolase. P18177. TcdB glycohydrolase enzymatic assay, plate reader. inhibition, % at 9.99 µM. 350,000 tested, 0.24% active; in the data active = inhibition above about 10%
Target sequence (P18177 whole entry, looked up): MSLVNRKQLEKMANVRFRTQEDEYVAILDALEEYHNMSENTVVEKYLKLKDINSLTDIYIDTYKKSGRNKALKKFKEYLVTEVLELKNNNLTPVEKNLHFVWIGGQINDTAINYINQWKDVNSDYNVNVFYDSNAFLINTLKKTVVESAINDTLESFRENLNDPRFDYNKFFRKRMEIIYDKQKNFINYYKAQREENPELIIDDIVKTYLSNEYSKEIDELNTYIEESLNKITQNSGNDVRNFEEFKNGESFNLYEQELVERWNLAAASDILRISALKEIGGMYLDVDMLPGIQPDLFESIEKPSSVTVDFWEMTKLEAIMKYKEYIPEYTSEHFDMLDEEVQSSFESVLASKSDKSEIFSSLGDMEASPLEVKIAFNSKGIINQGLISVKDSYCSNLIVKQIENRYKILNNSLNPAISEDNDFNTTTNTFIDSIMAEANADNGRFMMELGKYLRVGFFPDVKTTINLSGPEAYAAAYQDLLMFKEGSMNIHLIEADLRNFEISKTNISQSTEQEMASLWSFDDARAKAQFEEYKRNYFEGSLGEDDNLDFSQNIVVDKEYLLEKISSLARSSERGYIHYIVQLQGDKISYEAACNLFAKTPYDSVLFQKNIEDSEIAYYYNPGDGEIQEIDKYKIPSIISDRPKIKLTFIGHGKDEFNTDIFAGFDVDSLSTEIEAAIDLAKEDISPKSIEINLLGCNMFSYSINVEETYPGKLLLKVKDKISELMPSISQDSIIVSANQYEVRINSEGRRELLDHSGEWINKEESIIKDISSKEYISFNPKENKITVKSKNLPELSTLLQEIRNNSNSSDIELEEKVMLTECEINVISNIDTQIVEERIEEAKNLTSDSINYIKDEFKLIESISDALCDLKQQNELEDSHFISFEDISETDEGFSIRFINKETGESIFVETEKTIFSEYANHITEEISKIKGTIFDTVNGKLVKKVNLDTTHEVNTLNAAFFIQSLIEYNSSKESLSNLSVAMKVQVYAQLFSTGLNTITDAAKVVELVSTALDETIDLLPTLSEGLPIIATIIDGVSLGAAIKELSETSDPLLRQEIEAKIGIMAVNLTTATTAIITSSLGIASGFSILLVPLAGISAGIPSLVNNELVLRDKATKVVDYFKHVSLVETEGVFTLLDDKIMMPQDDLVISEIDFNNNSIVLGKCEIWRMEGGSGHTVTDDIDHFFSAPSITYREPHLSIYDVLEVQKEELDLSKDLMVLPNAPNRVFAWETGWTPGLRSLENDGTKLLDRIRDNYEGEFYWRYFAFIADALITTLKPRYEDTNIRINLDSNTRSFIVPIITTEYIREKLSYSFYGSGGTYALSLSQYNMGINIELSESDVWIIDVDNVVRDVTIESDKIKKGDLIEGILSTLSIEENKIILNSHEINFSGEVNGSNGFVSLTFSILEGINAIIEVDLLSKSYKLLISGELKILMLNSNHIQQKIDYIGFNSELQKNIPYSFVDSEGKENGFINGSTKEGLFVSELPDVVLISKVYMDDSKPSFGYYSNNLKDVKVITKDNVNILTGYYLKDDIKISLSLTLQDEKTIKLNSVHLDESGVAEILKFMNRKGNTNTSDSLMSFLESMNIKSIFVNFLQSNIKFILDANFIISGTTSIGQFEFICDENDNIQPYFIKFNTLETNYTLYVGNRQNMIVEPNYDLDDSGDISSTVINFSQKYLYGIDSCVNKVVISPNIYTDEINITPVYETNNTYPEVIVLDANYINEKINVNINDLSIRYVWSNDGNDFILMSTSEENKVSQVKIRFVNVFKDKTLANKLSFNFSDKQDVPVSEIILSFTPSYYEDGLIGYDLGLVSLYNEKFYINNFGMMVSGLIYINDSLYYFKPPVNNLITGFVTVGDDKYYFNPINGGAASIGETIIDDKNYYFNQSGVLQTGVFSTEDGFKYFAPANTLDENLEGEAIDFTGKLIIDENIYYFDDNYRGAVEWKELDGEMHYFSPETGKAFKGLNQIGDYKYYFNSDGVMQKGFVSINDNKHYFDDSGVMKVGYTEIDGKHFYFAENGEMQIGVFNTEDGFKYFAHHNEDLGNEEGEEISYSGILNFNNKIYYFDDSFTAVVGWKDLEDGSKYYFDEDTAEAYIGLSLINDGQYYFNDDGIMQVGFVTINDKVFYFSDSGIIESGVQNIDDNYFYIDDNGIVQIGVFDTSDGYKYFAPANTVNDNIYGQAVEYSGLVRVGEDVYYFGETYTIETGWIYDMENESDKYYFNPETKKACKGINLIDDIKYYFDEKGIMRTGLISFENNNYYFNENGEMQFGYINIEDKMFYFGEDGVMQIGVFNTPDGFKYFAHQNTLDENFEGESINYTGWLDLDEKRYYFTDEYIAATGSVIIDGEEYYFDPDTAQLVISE
PfHsp40 rescue: compounds rescuing yeast from Plasmodium falciparum HSP40 toxicity; S. cerevisiae expressing PfHsp40, growth rescue, ATP luminescence; growth rescue, % at 12.5 µM; 340,000 tested, 0.68% active; AID 504582; in the data active = growth rescue above about 28%, passing the limit was not always enough; inconclusive = no clear call, values can overlap the other calls;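 note: yeast W303a lacking pdr1 and pdr3 grown in galactose medium; growth measured after three days at 30 °C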
ugtP null kill: growth inhibition of S. aureus ugtP deletion strain. growth inhibition, % (concentration not given with the values). 330,000 tested, 0.54% active. S. aureus RN4220 ugtP deletion, OD600 growth, 16 h; in the data active = growth inhibition above about 68%;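 note: plate controls were untreated wells for no effect and antibiotic for full effect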
Sa RN4220 lethal: kills Staphylococcus aureus RN4220; S. aureus RN4220 growth, OD600, 16 h; inhibition, % (no concentration beside the values); 330,000 tested, 0.33% active; in the data active = inhibition above about 85%;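 note: plate controls were untreated cells for no effect and reference antibiotic for full effect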
* = called active by the depositor; ? = inconclusive; / = not tested or not shown.

SMILES	MazF activator	Mtb hypoxia rep	TcdB inh	PfHsp40 rescue	ugtP null kill	Sa RN4220 lethal
O=C(c1ccc([N+](=O)[O-])cc1)N1CCN(c2cccc3[nH]ccc23)CC1	3	9	10*	1	4	1
CC(NC(=O)c1ccc(F)cc1)c1ccccc1 (configuration not stated)	0	56*	/	-1	-3	-16
COc1c(C(O)CC(C)C)ccc2c1C(=O)OCc1cc(C)cc(O)c1O2 (configuration not stated)	-5	/	3	1	-3	2
C/C=C/c1cnc2c(c1)C(=O)N([C@@H](C)CO)C[C@H](C)[C@@H](CN(C)C(=O)Cc1ccccn1)O2	/	/	0	/	/	/
C[C@H]1CN([C@@H](C)CO)C(=O)c2cc(NC(=O)NC3CCCCC3)ccc2O[C@H]1CN(C)C	/	/	-3	/	/	/
COC(=O)/C=C/C(=O)Nc1cccnc1	2	/	/	-1	/	/
CCCCn1c(O)c(N=Nc2ccccc2O)c2ccccc21	101*	-3	1	-1	6	-3
Cc1nc(-c2ccc(S(=O)(=O)Nc3ccc(Br)cc3Cl)s2)cs1	-31	-9	0	26*	83	96*
C(=N\NC1=Nc2cccc3cccc1c23)/c1ccccn1	9	/	1	327*	/	/
CO[C@H]1CN(C)C(=O)c2ccc(NC(=O)c3cnccn3)cc2OC[C@H](C)N(C(=O)C2CC2)C[C@@H]1C	/	/	0	/	/	/
Cc1cc(C)c2cc(C)c3nnc(SCC(=O)NCc4ccc5c(c4)OCO5)n3c2c1	-6	-15	/	0	7	-6
COc1ccc(S(=O)(=O)N[C@@H]2C=C[C@@H](CC(=O)NCCc3ccncc3)O[C@@H]2CO)cc1	/	/	1	/	/	/
O=C(Nc1cccc(Cl)c1)c1ccc2c(c1)OCCO2	16	-3	4	81*	-1	6
O=C1/C(=C\c2cccc(O)c2O)SC(=S)N1Cc1ccccc1	8	/	1	0	/	/
COc1ccc(OC(=O)c2ccncc2)cc1	-4	-1	/	0	-4	-2
CC(CNC(=O)C1CCCCC1)NC(=O)C1CCCCC1 (configuration not stated)	-3	5	0	80*	2	1
O=C(COc1coc(CN2CCc3ccccc3C2)cc1=O)Nc1ccc(F)cc1	2	-2	-11	-1	6	0
CN(C(=O)COC(=O)c1ccc([N+](=O)[O-])cc1N)c1ccccc1	70*	9	3	-1	4	2
O=C(CSc1ccc(-c2ccccn2)nn1)N1CCCC1	18	2	1	91*	4	1
CCN(CC)c1ccc(C=NNC(=O)c2cccc(S(=O)(=O)N3CCOCC3)c2)c(O)c1	/	-6	/	/	9	11
CC1(C)CC(NS(=O)(=O)OCC(Cl)(Cl)Cl)c2cc(C#N)ccc2O1 (configuration not stated)	-1	0	1	14	99*	99*
COCCCNC(=O)/C(C#N)=c1\s/c(=C\c2ccccc2OC(F)F)c(=O)n1CCCOC	98*	/	/	1	/	/
C[C@@H]1CN([C@H](C)CO)C(=O)c2cc(C#CCN(C)C)cnc2O[C@H]1CN(C)S(=O)(=O)c1cn(C)cn1	/	/	2	/	/	/
CCC(=O)N1CC[C@@H]2[C@@H](CO)N(C)c3ccc(-c4ccccc4)cc3[C@@H]21	/	/	21*	/	/	/
COc1cc([N+](=O)[O-])ccc1-c1ccc(C=NNC(N)=O)o1	/	-6	/	/	4	1
SMILES	MazF activator	Mtb hypoxia rep	TcdB inh	PfHsp40 rescue	ugtP null kill	Sa RN4220 lethal
O=C(N/N=C1/CC2CCC1C2)c1cc2ccccc2cc1O (configuration not stated)	-3	/	-1	33*	/	/
CCOC1=NN(c2ccccc2)C(=O)C1=CN(C)C	/	3	/	/	-7	6
CN(C)CCCNC(=O)C[C@H]1C=C[C@H](NC(=O)c2ccccc2F)[C@@H](CO)O1	/	/	-1	/	/	/
CC(C)c1ccc(CNc2cc(N3CCCC3)ccc2[N+](=O)[O-])cc1	9	13	1	2	1	7
CCOc1ccc(OCC(=O)Nc2ccc(OC)cc2)cc1	-5	3	/	0	8	3
Cc1cccc(NC(=S)N=Nc2c(O)[nH]c3ccccc23)c1	20	14	/	?	95*	99*
O=c1c2ccccc2nc(-c2ccc([N+](=O)[O-])cc2)n1O	7	8	1	30*	-5	13
O=C(/C=C(\O)c1ccc(Cl)cc1)C(=O)NNC(=O)C(O)(c1ccccc1)c1ccccc1	8	/	/	20	92*	-6
COCC#Cc1ccc2c(c1)O[C@@H](CN(C)C(=O)CC1CC1)[C@H](C)CN([C@@H](C)CO)S2(=O)=O	/	/	13*	/	/	/
CO[C@H]1CC[C@@H]2CCN(C)C(=O)[C@H](C)[C@@H](OC)CN(C)C(=O)c3cc(C#N)ccc3OC[C@H]1O2	/	/	-1	/	/	/
O=C(CSc1ccc(-c2ccco2)nn1)NCc1ccc(Cl)cc1	7	8	/	-1	-5	11
CC1=NN(c2ccccc2)C(=O)/C1=C/C=C/C=C/N(C)C	-162	63*	-2	/	-6	-5
O=C(Nc1nc2c(F)cccc2s1)c1ccc([N+](=O)[O-])o1	7	3	0	0	74	-1
Cc1nn(CC(=O)NC2C(=O)N3C(C(=O)O)=C(CSc4nnnn4C)CSC23)cc1Br (configuration not stated)	5	/	1	0	99*	100*
C[C@@H]1CN([C@H](C)CO)C(=O)c2cc(/C=C/c3ccccc3)cnc2O[C@H]1CN(C)C(=O)c1ccc2c(c1)OCO2	/	/	-2	/	/	/
CCC(C)(C)c1ccc(OCCCC[n+]2ccccc2)c(C(C)(C)CC)c1	/	/	5	-1	100*	101*
Nc1nc(NCc2ccco2)nc(N2CCCCCC2)c1[N+](=O)[O-]	-1	1	/	0	98*	95*
CC(=O)NNC(=S)NC(=O)c1ccc(C)cc1	1	3	1	-1	7	6
Cc1cccc(C)c1N=Nc1c(C)cc(O)cc1C	-2	13	3	782*	85	-12
C[C@@H]1CN([C@@H](C)CO)C(=O)c2cc(-c3ccc(F)cc3)cnc2O[C@H]1CN(C)CC1CCCCC1	/	/	0	/	/	/
O=C(N/N=C/c1ccc[nH]1)c1sc2ccccc2c1Cl	12	/	/	498*	/	/
O=C1Nc2ccccc2S/C1=C/Nc1cccc(Cl)c1	59*	15	/	0	-2	10
CCNC(=O)Nc1ccc2c(c1)C(=O)N(C)[C@@H]1CC[C@@H](CC(=O)NC3CCCCC3)O[C@@H]1CO2	/	/	1	/	/	/
CN(C)CC(=O)Nc1ccc2c(c1)[C@@H]1C[C@@H](CC(=O)NC3CCCCC3)O[C@H](CO)[C@@H]1O2	/	/	-1	/	/	/
